Experimental data: the OligoGym collection

Target: CYB5RL
Experiment: pooled miR-30 sensor sort-seq; sequence = guide strand
Conditions: shRNA
Also: reference of the scale not given here.

| Sequence | sensor-assay potency score (higher = more potent) |
| --- | --- |
| TCTAAGTCATCTACTATCCCTC | 0.024 |
| TAGGTGTCCTTAGTGAGCCTGT | 0.0964 |
| TTTATAGAAGAAATCTCCGAAA | -0.391 |
| TTAACACTTCAAAGTATCCTTC | 0.251 |
| TAGCACTTAATTAACACTTCAA | 0.518 |
| TAGAGCAAACCGGACACGGTAG | -0.685 |
| TTTCTCTTGGTAACTCCAGGGA | -0.389 |
| TAGAGGTCAAACACACAGGGTG | -0.0487 |
| TTCCTCAGTGTCGTCGTCCTCT | -0.09 |
| TTAATTAACACTTCAAAGTATC | -1.17 |
| TTCTCTTGGTAACTCCAGGGAA | -0.56 |
| TTTAATTAGGTCCTGGCCCAGG | -0.401 |

Target: CYBRD1
Experiment: as above
Conditions: shRNA

| Sequence | sensor-assay potency score (higher = more potent) |
| --- | --- |
| TAGAGCTAGTTTTGAAACGTGA | 0.234 |
| TTCATCAGGAGCTTGCTGCATT | 0.213 |
| TTAACTCTGAATCTGATTTGTC | -0.16 |
| TTAAACTCTAGTGCGCTCCCAT | -0.237 |
| TTTTCCTTGCTGCTACTTCATT | -1.57 |
| TATCAGTCCAACCCAGCTGTGC | -0.838 |
| TACTTCATTGTTTAACTCTGAA | -0.114 |
| TTTATATTAATCACATCCTTTC | -0.692 |
| TATATTGTTAACATTGTGGTTC | 0.299 |
| TTATTTCAAGAAACCATCCTTT | 0.251 |
| TTTAACTCTGAATCTGATTTGT | -0.198 |
